{"source": "PubChem BioAssay AID1347420", "about": "(Sanford-Burnham Center for Chemical Genomics, 2020)", "note": "The whole screen tested about 1,300 compounds, of which about 980 (75%) were called active. Inconclusive results (about 4%) are left out. The list shows a part of the results. A number with no mark means an inactive call. Residues, ends and D or L forms follow the SMILES beside them. *: point of attachment. Cbz = O=C(OCc1ccccc1)*"}
{"target": "Sulfhydryl oxidase 1 (Homo sapiens) (UniProt O00391)", "sequence (O00391 whole entry, looked up)": "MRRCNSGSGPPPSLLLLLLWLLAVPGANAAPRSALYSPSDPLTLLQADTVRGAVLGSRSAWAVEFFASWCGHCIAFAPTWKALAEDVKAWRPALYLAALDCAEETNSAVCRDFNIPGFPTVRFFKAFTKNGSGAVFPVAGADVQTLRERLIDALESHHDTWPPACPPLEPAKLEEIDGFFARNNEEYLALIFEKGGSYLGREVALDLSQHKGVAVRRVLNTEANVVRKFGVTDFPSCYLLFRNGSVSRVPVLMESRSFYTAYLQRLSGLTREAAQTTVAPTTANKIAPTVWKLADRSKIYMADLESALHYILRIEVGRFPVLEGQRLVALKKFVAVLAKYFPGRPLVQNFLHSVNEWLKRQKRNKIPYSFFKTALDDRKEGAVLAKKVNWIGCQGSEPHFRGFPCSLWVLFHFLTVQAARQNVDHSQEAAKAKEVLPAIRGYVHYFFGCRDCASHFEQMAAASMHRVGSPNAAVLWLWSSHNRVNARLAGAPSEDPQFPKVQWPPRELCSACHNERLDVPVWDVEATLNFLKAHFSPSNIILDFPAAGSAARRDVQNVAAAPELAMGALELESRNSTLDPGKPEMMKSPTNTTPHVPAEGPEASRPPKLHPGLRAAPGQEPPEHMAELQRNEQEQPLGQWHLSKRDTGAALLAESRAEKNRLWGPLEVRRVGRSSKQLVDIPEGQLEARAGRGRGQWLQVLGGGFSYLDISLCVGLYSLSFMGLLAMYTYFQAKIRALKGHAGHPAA", "assay": "QSOX1 enzyme inhibitors, primary screen, biochemical, HyperBlu H2O2 luminescence, HTS (AID 1347420); note: values above 100% were filed as inconclusive", "conditions": "recombinant QSOX1, HyperBlu H2O2 luminescence; at 12.5 µM; active compounds read high; active = any value above zero"}
{"compound": "CSc1nc(N)c2ncn([C@@H]3O[C+](COP(=O)([O-])OP(=O)(O)O)[C@H](O)C3O)c2n1", "note": "(stereo partly specified)", "inhibition": "26.4% (active)"}
{"compound": "NC(N)=NCCC[C@H](N)C(=O)O", "inhibition": "-5.3%"}
{"compound": "CC(=O)SC1CC2=CC(=O)CC[C@]2(C)C2CC[C@@]3(C)C(CC[C@@]34CCC(=O)O4)C12", "note": "(stereo partly specified)", "inhibition": "5.4% (active)"}
{"compound": "COc1ccc2c(c1)c(CC(=O)O)c(C)n2C(=O)c1ccccc1", "inhibition": "9% (active)"}
{"compound": "CCN1CCCC1CNC(=O)c1cc(S(=O)(=O)CC)c(N)cc1OC", "note": "(stereo unspecified)", "inhibition": "3.7% (active)"}
{"compound": "C#CC(N)CCC(=O)O", "note": "(stereo unspecified)", "inhibition": "13.5% (active)"}
{"compound": "NCCCCCC(=O)O", "inhibition": "40% (active)"}
{"compound": "Cc1ccc(/C(=C\\CN2CCCC2)c2ccccn2)cc1", "inhibition": "-62.9%"}
{"compound": "CC(=O)OCC(=O)[C@@]1(O)CC[C@H]2[C@@H]3CCC4=CC(=O)CC[C@]4(C)[C@H]3C(=O)C[C@@]21C", "inhibition": "6.5% (active)"}
{"compound": "Cc1cc(NC2CCCCC2)nc(-n2nc(C)cc2C)n1", "inhibition": "6.3% (active)"}
{"compound": "Nc1nc(Cl)nc2c1ncn2[C@@H]1O[C@H](CO)[C@H](O)C1O", "note": "(stereo partly specified)", "inhibition": "13.7% (active)"}
{"compound": "O[Si](CCCN1CCCCC1)(c1ccc(F)cc1)C1CCCCC1", "note": "(stereo unspecified)", "inhibition": "4.4% (active)"}
{"compound": "CC(C)NC[C@H](O)COc1cccc2ccccc12", "inhibition": "-5.6%"}
{"compound": "COc1ccccc1CNCCCCCCNCCCCCCCCNCCCCCCCNc1ccccc1OC", "inhibition": "0.8% (active)"}
{"compound": "CC(C)(C)c1ccc(S(=O)(=O)/C=C/C#N)cc1", "inhibition": "3.4% (active)"}
{"compound": "CNC(=O)[C@H]1O[C@@H](n2cnc3c(NCc4ccc(N)cc4)ncnc32)C(O)[C@H]1O", "note": "(stereo partly specified)", "inhibition": "32.2% (active)"}
{"compound": "Nc1nc(N)c2nc(-c3ccccc3)c(N)nc2n1", "inhibition": "-11.2%"}
{"compound": "CCN(CC)CCOCCOC(=O)C1(c2ccccc2)CCCC1", "inhibition": "-2.7%"}
{"compound": "NCCCCN", "inhibition": "14.6% (active)"}
{"compound": "CNCCCN1c2ccccc2CCc2ccccc21", "inhibition": "34.2% (active)"}
{"compound": "Fc1ccc([C@@H]2CCNC[C@H]2COc2ccc3c(c2)OCO3)cc1", "inhibition": "15.8% (active)"}
{"compound": "CCCCCCCCCCC/C=C\\C(C)(C)/C=C\\CCCC(=O)O", "inhibition": "25.2% (active)"}
{"compound": "O=C(O)[C@@H]1C[C@H](C(=O)O)N1", "inhibition": "-18.8%"}
{"compound": "NCCNS(=O)(=O)c1cccc2c(Cl)cccc12", "inhibition": "0.7% (active)"}
{"compound": "O=C(O)[C@@H]1C[C@@H](C(=O)O)N1", "inhibition": "4.5% (active)"}
{"compound": "COC1(C2=NCCN2)COc2ccccc2O1", "note": "(stereo unspecified)", "inhibition": "2.6% (active)"}
{"compound": "CNCCC=C1c2ccccc2CCc2ccccc21", "inhibition": "0.1% (active)"}
{"compound": "CO/N=C(\\C(=O)N[C@@H]1C(=O)N2C(C(=O)O)=C(COC(C)=O)CS[C@H]12)c1csc(N)n1", "inhibition": "26.2% (active)"}
{"compound": "C=CCc1cccc(/C=N/NC(=O)CN2CCN(Cc3ccccc3)CC2)c1O", "inhibition": "1.7% (active)"}
{"compound": "O=[N+]([O-])c1cccc2cn[nH]c12", "inhibition": "16.8% (active)"}
{"compound": "CC(=O)Nc1nnc(S(N)(=O)=O)s1", "inhibition": "14.5% (active)"}
{"compound": "COc1ccc(NC(=O)/C=C/c2ccc(Cl)cc2)cc1", "inhibition": "18% (active)"}
{"compound": "CC1CCN=C(N)S1", "note": "(stereo unspecified)", "inhibition": "29.6% (active)"}
{"compound": "CN(C)CCCN1c2ccccc2Sc2ccc(C(F)(F)F)cc21", "inhibition": "83.7% (active)"}
{"compound": "CCNC(=O)[C@H]1O[C@@H](n2cnc3c(N)nc(NCCc4ccc(CCC(=O)O)cc4)nc32)C(O)[C@H]1O", "note": "(stereo partly specified)", "inhibition": "45.5% (active)"}
{"compound": "CN(C)CCC(c1ccc(Cl)cc1)c1ccccn1", "note": "(stereo unspecified)", "inhibition": "6.9% (active)"}
{"compound": "NCCS(=O)O", "inhibition": "4.2% (active)"}
{"compound": "COc1cc(OC)c(/C=C2/C(=O)Nc3ccccc32)c(OC)c1", "inhibition": "44.2% (active)"}
{"compound": "C=CCNc1ncnc2ccc(Br)cc12", "inhibition": "12.6% (active)"}
{"compound": "CN1CC(O)C(O)C(O)C1CO", "note": "(stereo unspecified)", "inhibition": "11.1% (active)"}
{"compound": "CC(C)[C@H](NC(=O)OCc1ccccc1)C(=O)N[C@H](C=O)Cc1ccccc1", "note": "(Cbz-Val-Phe-aldehyde)", "inhibition": "-15.7%"}
{"compound": "CCN(CC)CC#CCOC(=O)C(O)(c1ccccc1)C1CCCCC1", "note": "(stereo unspecified)", "inhibition": "8.3% (active)"}
{"compound": "Cn1c(=O)c2c(nc(/C=C/c3cccc(Cl)c3)n2C)n(C)c1=O", "inhibition": "8.5% (active)"}
{"compound": "COc1ccc(NC(=O)c2ccc(-c3ccc(-c4noc(C)n4)cc3C)cc2)cc1N1CCN(C)CC1", "inhibition": "3.7% (active)"}
{"compound": "Cn1ncc(S(=O)(=O)Cc2ccccc2)c(Br)c1=O", "inhibition": "11.5% (active)"}
{"compound": "COc1ccccc1OCC(O)CN1CCN(CC(=O)Nc2c(C)cccc2C)CC1", "note": "(stereo unspecified)", "inhibition": "2.7% (active)"}
{"compound": "Fc1ccc(C(OCCCc2cnc[nH]2)c2ccc(F)cc2)cc1", "inhibition": "10.8% (active)"}
{"compound": "COc1ccc(NC=O)c(C(=O)CCNC(C)=O)c1", "inhibition": "-9.8%"}
{"compound": "CN1CCN2c3ccccc3Cc3ccccc3C2C1", "note": "(stereo unspecified)", "inhibition": "9.7% (active)"}
{"compound": "CCCNCC(O)COc1ccccc1C(=O)CCc1ccccc1", "note": "(stereo unspecified)", "inhibition": "9.1% (active)"}
{"compound": "NCCCNCCSP(=O)(O)O", "inhibition": "7.6% (active)"}
{"compound": "NCCS", "inhibition": "28.5% (active)"}
{"compound": "COc1cc2c(CCNC(C)=O)c[nH]c2cc1Cl", "inhibition": "14.3% (active)"}
{"compound": "CNCCCC1c2ccccc2C=Cc2ccccc21", "inhibition": "3.6% (active)"}
{"compound": "Cn1c(=O)c2[nH]c(-c3ccc(S(=O)(=O)O)cc3)nc2n(C)c1=O", "inhibition": "31.8% (active)"}
{"compound": "O=c1c(-c2ccc(O)cc2)coc2cc(O)ccc12", "inhibition": "32.4% (active)"}
{"compound": "OC(CN1CCC(Cc2ccc(F)cc2)CC1)c1ccc(Cl)cc1", "note": "(stereo unspecified)", "inhibition": "1.3% (active)"}
{"compound": "CN1CCc2cc(NC(=O)Nc3cccnc3)ccc21", "inhibition": "16.5% (active)"}
{"compound": "CC#CCOC(=O)c1c(C)nc2sc3c(c2c1N)CCC(O)C3", "note": "(stereo unspecified)", "inhibition": "-4.2%"}
{"compound": "Cc1ccccc1C(OCCN(C)C)c1ccccc1", "note": "(stereo unspecified)", "inhibition": "2.5% (active)"}
{"compound": "O=c1ccn([C@@H]2O[C@H](COP(=O)(O)OP(=O)(O)O)[C@@H](O)[C@H]2O)c(=O)[nH]1", "inhibition": "-0.8%"}
{"compound": "CC(C)c1cccc(C(C)C)c1N1C(=O)c2ccc(O)cc2C1=O", "inhibition": "-98.1%"}
{"compound": "NC(=O)c1cn(Cc2c(F)cccc2F)nn1", "inhibition": "-7.2%"}
{"compound": "CNCCC(Oc1ccccc1C)c1ccccc1", "note": "(stereo unspecified)", "inhibition": "0.9% (active)"}
{"compound": "NCCc1ccc(O)c(O)c1", "inhibition": "61.7% (active)"}
{"compound": "CC1CN(S(=O)(=O)c2cccc3cnccc23)CCN1", "note": "(stereo unspecified)", "inhibition": "4.9% (active)"}
{"compound": "Nc1nc(SCc2ccc([N+](=O)[O-])cc2)c2ncn([C@@H]3O[C@H](CO)[C@H](O)C3O)c2n1", "note": "(stereo partly specified)", "inhibition": "33.7% (active)"}
{"compound": "Clc1ccc(C(c2ccccc2Cl)C(Cl)Cl)cc1", "note": "(stereo unspecified)", "inhibition": "69.1% (active)"}
{"compound": "COc1ccc2[nH]cc(CCNC(C)=O)c2c1", "inhibition": "15.6% (active)"}
{"compound": "OC(CCN1CCCCC1)(c1ccccc1)C1CCCCC1", "note": "(stereo unspecified)", "inhibition": "-1.3%"}
{"compound": "CN(C)c1nc(N)c(C(=O)N=C(N)N)nc1Cl", "inhibition": "10.2% (active)"}
